The list is not random: actives were taken first. Their share in the collection is about 3.3%.
TbPYK inhibitor = blocks Trypanosoma brucei pyruvate kinase. 0.12% of 410,000 active. Potency, µM (highest dose often 76.8 µM), inactives show at the highest dose activity, negative = inhibition, most hits filed as inhibitors. Q57TT1. AID 624173. TbPYK enzyme, Kinase-Glo Plus ATP luminescence, 45 min; further: nearly all actives have a fitted effect of over 50% in size
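TbPYK + substrate in 50 mM TEA pH 7.2, 100 mM KCl, 10 mM MgCl2, 0.05% BSA, 0.01% Tween-20; cpd pinned; ADP 130 uM final; 45 min RT; Kinase-Glo Plus 10 min; luminescence endpoint.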
FBPA Giardia inh = inhibitors of Giardia lamblia fructose-1,6-bisphosphate aldolase; A8B2U2; purified Giardia FBPA; Potency, µM (series often up to 59.6 µM), without a hit: top-dose activity, negative = inhibition, actives largely listed as inhibitors; 0.71% of 290,000 active; AID 2451; further: nearly all actives have a fitted effect of over 55% in size
Target sequence (A8B2U2 whole entry, looked up): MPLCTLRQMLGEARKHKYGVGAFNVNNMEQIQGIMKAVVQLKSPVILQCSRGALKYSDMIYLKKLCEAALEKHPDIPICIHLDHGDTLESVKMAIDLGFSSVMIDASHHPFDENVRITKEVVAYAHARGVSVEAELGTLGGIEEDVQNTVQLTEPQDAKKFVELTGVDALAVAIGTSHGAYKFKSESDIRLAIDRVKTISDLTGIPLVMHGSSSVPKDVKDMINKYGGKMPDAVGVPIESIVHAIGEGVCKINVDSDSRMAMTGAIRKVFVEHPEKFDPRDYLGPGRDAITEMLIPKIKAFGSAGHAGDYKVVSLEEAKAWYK
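Giardia FBPA (40 nM reagent) was preincubated 10 min at RT with compound (up to 57.5 uM final), then substrate plus GAPDH/TPI/NAD/arsenate coupling system with diaphorase/resazurin was added; resorufin fluorescence (525/598 nm) was read after 20 min.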
LmPK inh = inhibitors of Leishmania mexicana pyruvate kinase | Potency, µM (highest dose often 57.5 µM), inactives show top-dose activity change, negative = inhibition, usual class: inhibitors | Q27686 | 0.37% of 290,000 active | AID 1721 | purified LmPK, Kinase-Glo ATP luminescence, 1 h
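In 50 mM imidazole pH 7.2 with 7 mM MgCl2, LmPK (0.1 nM) turned over PEP (0.5 mM) and ADP (0.1 mM) for 1 h at room temperature. Luciferase read-out of ATP.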
RE007 growth inh = less growth of the S. pombe RE007 Vpr strain; S. pombe RE007 Vpr strain, BacTiter-Glo ATP luminescence, 24 h; Potency, µM (series often up to 92.2 µM), without a hit: at the highest dose activity change, negative = less growth, usual class: inhibitors; 0.21% of 360,000 active; active means well fitted falling curve with a large enough effect; inconclusive means small, poorly fitted or top-dose-only effect; inactive means no such curve, though single readings can be large or run the other way; further: nearly all actives have a fitted effect of over 50% in size
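Fission yeast strain RE007, carrying one chromosomally integrated HIV-1 vpr copy, was seeded at OD 0.01 in PMG+AL medium with 23 nL pinned compound. After 24 h at 30 °C and 99% humidity, viability was read by BacTiter-Glo luminescence.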
Sm TGR inh = inhibitors of Schistosoma mansoni thioredoxin glutathione reductase. Q962Y6. purified TGR, DTNB reduction, TNB absorbance 405 nm. Potency, µM (doses to about 114 µM), for inactives: at the top dose activity change, negative = inhibition, hits mostly inhibitors. 3% of 360,000 active. AID 485364; further: nearly all actives have a fitted effect of over 60% in size
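First, TGR (20 nM dispensed) and NADPH were mixed with compound. Second, a 15 min room-temperature incubation followed. Third, further NADPH and then DTNB were added to start the reaction. Finally, TNB absorbance was monitored kinetically.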
An asterisk follows results filed as active; ? = inconclusive; . = no result given; [ ] = dose if it differs, or a comment. Unless noted, the call rests on the fitted dose curve; in most records, active means well fitted curve in the direction sought with a large enough effect; inconclusive means small, poorly fitted or top-dose-only effect, or another doubt; inactive means no such curve, though single readings can be large; an effect the other way counts as inactive or inconclusive. On the % scale 0 is the no-effect control and ±100 the full control effect; potency means the concentration at half of the fitted maximal effect.

SMILES	TbPYK inhibitor	FBPA Giardia inh	LmPK inh	RE007 growth inh	Sm TGR inh
N#CCCN(C(=O)COC(=O)c1nc(Cl)ccc1Cl)c1ccccc1	-1%	.	.	18%	-2%
O=C(NCc1ccccc1F)c1cccc(S(=O)(=O)N2CCCCCC2)c1	4%	.	.	-9%	-1%
Cn1c(=O)c2ccccc2n2c(CCl)nnc12	-14%	1%	0%	-22%	32µM*
CCN(C(=O)c1coc(=O)c(Br)c1)c1ccc2c(c1)OCO2	?	?	-1%	-13%	45µM*
COc1ccc(NC(=S)Nc2cccc([N+](=O)[O-])c2)cc1	1%	-4%	6%	3%	20µM*
C/C=C\C=C/C(=O)Nc1cccc(C2=NOC3(C2)C[C@H](C(N)=O)N(C(=O)c2ccc(OC)cc2)C3)c1 (stereo partly specified)	-29%	-3%	0%	4%	1.8µM*
O=c1[nH]c2ccccc2n2c(C(F)(F)F)nnc12	-5%	5%	2%	-1%	-4%
CN(C)c1ccc(/C=N/NC(=O)C2COc3ccccc3O2)o1 (stereo unspecified)	28µM*	-15%	7%	2%	16µM*
O=c1c2ccccc2sn1-c1ccccc1F	7.1µM*	.	.	35µM*	.
COc1ccc(NC(=O)CCS(=O)(=O)c2cccc3nonc23)cc1	-2%	2%	-6%	19%	?
C/C=C/C=C\C(=O)Nc1cccc(C2=NOC3(C2)C[C@H](C(N)=O)N(C(=O)CC#N)C3)c1 (stereo partly specified)	-15%	-20%	7%	-11%	2µM*
C=CCn1c(O)c(CN2CCOCC2)c(C)c(C#N)c1=O	-11%	14µM*	-1%	3%	40µM*
O=C1CC(N2CCOCC2)C(=O)N1c1cc(Cl)cc(Cl)c1 (stereo unspecified)	0%	-2%	4%	11µM*	35µM*
Cc1cccc(/C=N/n2c(-c3ccccn3)n[nH]c2=S)c1	.	-17%	10%	.	-21%
O=C(O)CC(Cc1ccccc1)C(=O)NCC12CC3CC(CC(C3)C1)C2 (stereo unspecified)	-4%	6%	-8%	7%	5%
COc1ccc(CSc2nc3ncccc3[nH]2)cc1	-4%	.	.	.	3%
C/C(=N\NC(=O)c1ccccn1)c1ccc(C(=O)O)s1	.	?	16µM*	.	.
C/C(=C\c1ccc(C)o1)C(=O)c1c(C)cc(C)[nH]c1=O	-23%	-9%	2%[11.5 µM]	0%	18µM*
Cc1c(S(=O)(=O)c2ccccn2)c(N)n(Cc2ccccc2Cl)c1C	-3%	-7%	-2%	-26%	2µM*
COc1ccccc1N1CCN(C(c2ccccc2)c2nnnn2CCc2ccccc2)CC1 (stereo unspecified)	0%	-26%	1%	7%	-9%
Cc1ccccc1[C@]1(C)ON(c2ccccc2C(F)(F)F)C1=O	.	.	.	.	0%
COc1ccc(C(C)=O)cc1COc1ccccc1[N+](=O)[O-]	1%	4%	0%	9%	11µM*
CCc1ccc(N2C(=O)CC(N3CCN(c4ccccn4)CC3)C2=O)cc1 (stereo unspecified)	3%	8%	2%	?	22µM*
CC1CC2(O)c3no[n+]([O-])c3CCC2N1O (stereo unspecified)	-1%	1%	-12%	1%	-16%
O=C1CC(N2CCN(c3ccccn3)CC2)C(=O)N1CC(c1ccccc1)c1ccccc1 (stereo unspecified)	-7%	-5%	2%	44%	7.1µM*
SMILES	TbPYK inhibitor	FBPA Giardia inh	LmPK inh	RE007 growth inh	Sm TGR inh
Cc1ccc(OCC(=O)N/N=C2/SCC(=O)N2Cc2ccco2)cc1	1%	-4%	-1%	3%	-13%
O=C(/C=C/c1ccco1)OCc1nnc(-c2ccccc2)o1	-3%	1%	14%	-12%	14µM*
O=C(O)CCNS(=O)(=O)c1ccc2ccccc2c1	1%	15%	-1%	2%	0%
O=C1C=CC(=O)N1c1cccc(-c2ccccc2)c1	5µM*	-7%	?	2.5µM*	0.71µM*
O=Cc1s/c(=N\S(=O)(=O)c2ccccc2)n(CCCCl)c1Cl	-11%	2%	0%	4%	0.63µM*
CC(C)C(OC(=O)c1cccs1)C(=O)NCc1ccco1 (stereo unspecified)	-3%	3%	-8%	9%	35µM*
COc1ccc(-c2cc(C(=O)NCCN3CCOCC3)c3ccccc3n2)cc1	-3%	10%	-4%	9%	-10%
COC(=O)Nc1ccc(S(=O)(=O)N2CCCCC2C(=O)NCc2ccco2)cc1 (stereo unspecified)	-6%	2%	3%	10%	-9%
Cc1cccc([C@@H]2C[C@H]3CN(Cc4cccc(Cl)c4)C(=O)[C@]34CCCN24)n1	?	-6%	0%	-9%	28µM*
CC1=C(C#N)C(=O)NC(=O)/C1=C\c1ccc(-c2cc(C)c(C)cc2[N+](=O)[O-])o1	-26%	?	1%	?	3.5µM*
O=C(O)c1ccccc1C1c2ccccc2Oc2ccccc21	-1%	.	.	10%	.
O=c1c2c3c(sc2[nH]c(=S)n1Cc1ccco1)CCC3	?	-20%	-11%	-6%	14µM*
O=C1CC(c2ccccc2)Sc2nc3ccccc3n21 (stereo unspecified)	-19%	-1%	-16%	-9%	7%
Cn1ccnc1SCC(=O)Nc1ccc(Oc2ccccc2)cc1	-14%	-4%	-8%	3%	0%
CCN(CC)C(=O)c1cccc(NC(=O)C2=COCCO2)c1	4%	.	.	-9%	-17%
CN(C)C(=O)CSc1nnc(NC(=O)CCc2ccccc2)s1	31%	0%	-1%	6%	20%
O=c1[nH]c(CSc2ccccn2)nc2c1oc1ccccc12	-2%	-8%	-10%	-2%	-2%
Cc1c(C(=O)Nc2ccc(-n3cnnn3)cc2)oc2ccccc12	-2%	-23%	3%	10%	0%
[O-][n+]1c2c(nn1-c1ccccc1)/C(=N/O)CCC2	-5%	5%	-7%	7%	.
Cc1nc(N=Nc2ccc(O)cc2)n[nH]1	-16%	-11%	14µM*	?	-15%
O=C(O)C(=O)Cc1c[nH]c2ccccc12	-10%	?	8%	8%	45µM*
C=CCNc1nnc(SC2CC(=O)N(c3ccc(OCCC)cc3)C2=O)s1 (stereo unspecified)	-19%	-20%	10%	11µM*	4µM*
CS(=O)(=O)N1N=C(c2cccs2)CC1c1ccco1 (stereo unspecified)	-5%	-11%	-7%	-10%	7.9µM*
C=C(C)CN(CC)C(=O)c1ccc(OC2CCN(S(=O)(=O)N(C)C)CC2)cc1	-7%	-3%	4%	11%	-13%

Screening results deposited in PubChem by National Center for Advancing Translational Sciences (NCATS).
